From PubChem BioAssay
IP6K1 inh = blocks human inositol hexakisphosphate kinase 1; IP6K1 kinase, ADP-Glo luminescence, 2 h; active compounds read low; activity change, % (series mostly up to about 58 µM); hit rate 0.81% among 140,000; AID 1645851; in the data active means activity change below about -25%; further: on the % scale 0 is the no-effect control and ±100 the full control effect
Target sequence (Q92551 whole entry, looked up): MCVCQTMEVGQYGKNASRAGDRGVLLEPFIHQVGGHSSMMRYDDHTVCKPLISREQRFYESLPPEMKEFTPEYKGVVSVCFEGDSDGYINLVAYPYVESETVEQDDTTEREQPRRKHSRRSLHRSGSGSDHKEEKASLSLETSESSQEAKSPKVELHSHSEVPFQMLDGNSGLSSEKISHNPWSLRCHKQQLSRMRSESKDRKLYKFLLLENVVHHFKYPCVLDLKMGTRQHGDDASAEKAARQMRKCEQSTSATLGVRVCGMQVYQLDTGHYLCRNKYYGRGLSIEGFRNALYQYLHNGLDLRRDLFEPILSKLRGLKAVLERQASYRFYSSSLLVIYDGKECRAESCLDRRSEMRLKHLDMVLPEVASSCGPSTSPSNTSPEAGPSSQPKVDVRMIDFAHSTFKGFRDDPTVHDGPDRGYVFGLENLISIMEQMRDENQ
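ADP-Glo luminescence measures ADP made by human IP6K1 during a 2 h RT reaction with ATP/IP6 (mix at 1.3 mM/130 uM); top library doses 57.5 and 19.1 uM final.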
KDM5B inhibitor = inhibitors of human KDM5B histone demethylase | Q9UGL1 | hit rate 2.6% among 220,000 | Potency, µM (highest dose often 57.7 µM), most hits filed as inhibitors | AID 1347165 | KDM5B demethylase, FDH-coupled NADH fluorescence (FDH is formaldehyde dehydrogenase); further: potency means the concentration at half of the fitted maximal effect; 0% is about no effect; nearly all actives have a fitted effect of over 70% in size
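Measured: NADH fluorescence change, 30 min, RT. System: KDM5BΔAP 200 nM final, H3K4me3 peptide, α-KG, Fe(II), ascorbate, NAD⁺ plus FDH, pH 7.5 HEPES. Compounds: titrated, 10 min pre-incubation with enzyme.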
* marks the source's active call; other numbers are inactive results; i = inactive; ? = inconclusive; · = no result given. Most compounds without a hit are left out; they make up all but 2.8% or so of the library.

SMILES | IP6K1 inh | KDM5B inhibitor
Cc1cc(Cl)ccc1NCC(=O)NC1(C#N)CCCCC1 | · | i
CN1CC(=O)N(c2ccccc2F)Cc2c(NCCc3ccccc3)ncnc21 | -1.9 | ?
CC(C)c1nccn1CCCNC(=O)c1ccc(-c2ccccc2F)nc1 | -8.0 | i
CC(C)(C)OC(=O)N1CC(Nc2ccc(Cl)cc2)C1 | -13.2 | i
Cc1nn(-c2ccc(C(C)(C)C)cc2)c(C)c1[C@@H]1C=C[C@@H](NC(=O)c2ccc(N(C)C)cc2)C1 | 6.9 | ?
Cc1nc(NCc2ccco2)sc1C(=O)NC1CC1 | · | i
CCCc1noc(-c2cccn3c(CNC(=O)c4ccccc4F)nnc23)n1 | 13.4 | ?
C=CCNC(=O)c1ccccc1NC(=O)C1CCC1 | · | i
O=C(O)c1cncc(-c2cccc(CN3CCOCC3)c2)n1 | -6.8 | ?
O=C(CCC1CCCN(S(=O)(=O)c2ccccc2)C1)NCC1CC1 (stereo not drawn) | -2.3 | 20µM*
COc1ccc(C=O)cc1OCc1ccc(F)cc1Cl | · | i
CCc1ccccc1-n1nc(-c2c(C)nc3scc(CC(=O)NCc4ccccc4)n3c2=O)cc1C | 4.4 | ?
CN(C)c1ccc(-c2nc(C3CCOC3)no2)cc1 (stereo not drawn) | -1.8 | i
COc1ccc(C2(C(=O)N[C@@H]3CN(c4ncccn4)C[C@H]3CN(C)C)CC2)cc1 | 8.4 | 28.2µM*
COC(=O)CNC(=O)c1cc(-c2ccccc2OC)c2cnn(C)c2n1 | -10.1 | ?
CCOc1cc(-c2nc(C3CC(=O)N(c4ccc(F)c(Cl)c4)C3)no2)cc(OCC)c1OCC (stereo not drawn) | 2.1 | ?
COc1ccccc1-c1cc(NCc2ccncc2)c2onc(C)c2n1 | -19.7 | 28.2µM*
CC(C)NC(=O)C1(C)CN(Cc2ccccc2)Cc2ccc(N3CCOCC3)nc21 (stereo not drawn) | 9.7 | 28.2µM*
O=C(Cn1cnnn1)N1CCC(c2nccn2Cc2cccnc2)CC1 | -0.1 | ?
COc1ccccc1CNC(=O)CCC[C@H]1NC[C@@H]2C[C@H]1CN(Cc1ccccc1)C2 | -14.7 | 4.47µM*
Cc1ccc(CC(=O)NCc2nnc3c(-c4nc(C5CC5)no4)cccn23)cc1 | 5.2 | ?
Cc1nn(C)c(C)c1CCC(=O)N[C@@H]1CN(c2ncccn2)C[C@H]1CO | 1.9 | ?
COC[C@@H]1CN(c2ncccn2)C[C@H]1C(=O)N1CCOCC1 | 13.7 | 25.1µM*
Cc1[nH]c2ccccc2c1C(=O)C(=O)Nc1cccc(Cl)c1C | · | i
CSc1ccc(-c2nc(CN3CCN(C(=O)N(C)C)CC3)c(C)o2)cc1 | -2.1 | ?
SMILES | IP6K1 inh | KDM5B inhibitor
Cc1ccc2c(C(=O)Nc3ccc(N4CCOCC4)cc3)cc(NC(=O)C3CCC3)cc2n1 | 5.1 | ?
CCC(O)Cn1nc(CCOC)nc1-c1ccc(-c2nnn(C)n2)cc1 (stereo not drawn) | 20.8 | i
Cc1cc2cc(-c3c(C)noc3C)nc(Nc3ccccc3)c2o1 | 2.5 | 39.8µM*
Cc1cc(C(=O)N2CCCC(C(=O)Nc3cccc(-c4cc5ccccc5[nH]4)c3)C2)nn1C (stereo not drawn) | 11.0 | 31.6µM*
N#Cc1ccc(N2C[C@@H]3OCC(=O)N(CC4CCCCC4)[C@@H]3C2)nc1 | -6.7 | 35.5µM*
CN1CC(=O)N(c2ccccc2F)Cc2c(NCCc3ccc(Cl)cc3)ncnc21 | -4.3 | 25.1µM*
CCOc1ccccc1NC(=O)CSc1ncnc2ccccc12 | · | i
O=C(Nc1ccc(Oc2ccccc2)cc1)O[C@@H]1CO[C@H]2[C@@H]1OC[C@@H]2NC(=S)Nc1cccc2ccccc12 | 1.1 | 31.6µM*
COc1ccc(-c2noc([C@@H]3CCCN3C(=O)Cc3ccc(F)cc3)n2)cc1OC | 3.8 | 28.2µM*
COC(=O)CNC(=O)C1CCc2nnc(CNC(=O)c3cccnc3)n21 (stereo not drawn) | -12.4 | i
CCOc1ccccc1CNC(=O)c1cc2n(n1)CC(c1ccc(Cl)cc1)OC2 (stereo not drawn) | -13.5 | ?
O=C(NCc1csc(-c2cnccn2)n1)[C@H]1CCC[C@H](O)C1 | 14.2 | 28.2µM*
Cn1c(=O)c2c(nc(N3CCOCC3)n2CC(=O)c2ccc(Cl)cc2)n(C)c1=O | · | i
O=C(NC[C@H]1OC[C@@H](NCc2ncc[nH]2)[C@@H]1O)Nc1ccccc1 | 1.2 | i
Cc1ccc(-c2nc3cnccn3c2NCCC(=O)N(C)C)cc1 | 17.5 | 28.2µM*
Clc1ccc(Nc2cnc3ccc(-c4ccccc4)nn23)nc1 | -24.5 | i
COc1ccc(-c2nnc3ccc(NCC(C)C)nn23)nc1 | -16.1 | 35.5µM*
OC(CNC12CC3CC(CC(C3)C1)C2)COc1ccc(Cl)cc1Cl (stereo not drawn) | · | i
